# Compounds without any hit were thinned out: in the full panel of roughly 83,000, 20% have a hit.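 Interpretation: 100, growth as untreated; towards 0, rising growth inhibition; 0, no net growth; 0 to -100, cell death. Compounds scoring below 10 were considered active.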 Unmarked numbers belong to inactive results. Calls of active or inactive are those of the source.
# How the values were obtained:
# Assay in all cases: NCI-60 one-dose screen, 48 h (100 = growth as untreated, 0 = no growth, -100 = all killed)
# Settings in all cases: 10 µM unless noted
# [1] = test system: HCT-15 colon
# [2] = test system: HT29 colon
# [3] = test system: SNB-75 CNS
# [4] = test system: SNB-19 CNS
# [5] = test system: U251 CNS
# [6] = test system: PC-3 prostate
# [7] = test system: SK-MEL-5 melanoma
# [8] = test system: UACC-62 melanoma
# [9] = test system: LOX IMVI melanoma
# [10] = test system: SK-MEL-28 melanoma
Structure (SMILES),growth [1],growth [2],growth [3],growth [4],growth [5],growth [6],growth [7],growth [8],growth [9],growth [10]
O=C(Nc1cc(Cl)cc(Cl)c1)Oc1c(Cl)c(Cl)c(Cl)c(Cl)c1Cl,77.8%,73.2%,71.3%,66.1%,62.9%,42.2%,41.5%,65.7%,72.5%,84.8%
O=C1Nc2ccccc2/C1=N/N1C(=O)CN(CCCl)C1=O,105%,99.1%,86.8%,97.1%,102%,99%,97.5%,90.5%,100%,111%
N#Cc1c(-c2ccc(Cl)cc2)nc(NN=Cc2ccc[nH]2)nc1N1CCOCC1,78.9%,66.2%,-13.5% (active),74.2%,56.4%,46.6%,85.2%,88%,87.8%,90.8%
O=C(Nc1ncc(Cc2ccccc2)s1)c1sc2ccccc2c1Cl,26.5%,12.3%,-1.11% (active),52.6%,21.4%,27%,3.74% (active),12.1%,46.9%,59.4%
ClC(Cl)c1nc(-c2ccccc2)n2nc(-c3ccccc3)cc2n1,-16% (active),1.24% (active),-37.5% (active),6.64% (active),-14.9% (active),17.2%,84.4%,68.4%,72.1%,25.5%
COc1ccc(-c2cn(Cc3cc4ccccc4s3)nn2)cc1OCCN1CCCCC1,59.4%,20.1%,83.8%,86.3%,74.5%,68.4%,42.8%,83.8%,48.9%,75.8%
C=C1C(=O)O[C@H]2[C@H]1CC/C(COC(=O)NCc1ccc(Cn3c(=O)sn(-c4ccccc4)c3=O)cc1)=C\CC[C@@]1(C)O[C@@H]21,32.4%,20.1%,9.33% (active),92.4%,40.4%,64%,95.1%,48.2%,6.38% (active),47%
COC(=O)c1ccc2cc(OC)c(OC)cc2c1,100%,90.7%,97.8%,99.5%,95.7%,92.1%,108%,104%,109%,102%
CN(C)c1ccc([C@@H](C(=O)Nc2cccc([N+](=O)[O-])c2)N(C(=O)c2cc3ccccc3[nH]2)c2cccc([N+](=O)[O-])c2)cc1,103%,101%,78.2%,97.8%,88.8%,82.7%,97.7%,86.7%,88%,112%
CCN(CC)CCOc1ccc(Nc2ncc3cc(-c4c(Cl)cccc4Cl)c(=O)n(CCOC)c3n2)cc1,12.9%,-22.6% (active),-39.9% (active),18.4%,0.141% (active),60%,13.6%,32.1%,-77.6% (active),36.9%
Cc1ccc2c(c1)sc1nc(-c3c[nH]c4ccccc34)c(Nc3ccccc3)n12,105%,104%,89.8%,94.9%,106%,90.4%,113%,89.4%,96.3%,110%
COc1c2c(cc3c1C(=O)N[C@@H]1[C@@H](O)[C@@H](O)[C@H](O)C[C@@H]31)OCCO2,102%,106%,99.3%,102%,100%,97.7%,99.1%,96.7%,101%,106%
CC(C)CCC[C@@H](C)[C@H]1CC[C@H]2[C@@H]3CC=C4c5sc(Nc6cc(C(F)(F)F)cc(C(F)(F)F)c6)nc5CC[C@]4(C)[C@H]3CC[C@]12C,101%,110%,95.5%,98.6%,96%,92.8%,100%,94.5%,96.8%,113%
Cc1ccc(NC(=O)c2cc3ccccc3cc2O)c(C)c1,77.4%,104%,96.8%,105%,97.5%,35.9%,49.4%,66.1%,88%,81.9%
Cc1ccc(C)c2c1sc1nc(N3CCOCC3)c(C#N)c(=O)n12,102%,97.2%,53.2%,96.3%,58.9%,18.5%,88.5%,90.2%,67%,103%
CC(=O)O[C@H]1CC[C@]2(C)[C@H]3CC=C4[C@@H]5CC(C)(C)CC[C@]5(C(=O)N5CCN(CCC#N)CC5)CC[C@@]4(C)[C@]3(C)CC[C@H]2C1(C)C,20.3%,12.4%,53.8%,63.2%,12.4%,19.5%,7.89% (active),38%,20%,52.2%
COc1cc([C@@H](CCO)C[C@H](C)c2ccc3ccccc3c2)cc(OC)c1OC,26.3%,11.2%,-10% (active),37.8%,27.8%,29.7%,28%,39.2%,39.2%,61.8%
COc1ccc(-c2nc(SCC(=O)Nc3nc4ccc(C)cc4s3)[nH]c(=O)c2C#N)cc1OC,104%,107%,60.4%,101%,104%,93.2%,97.7%,94.4%,90.4%,108%
CC(C)(C)c1ccc(C(=O)N/N=C/c2ccc(O)cc2O)cc1,14.1%,26.4%,37.6%,28.4%,19.6%,34.9%,-46.1% (active),4.25% (active),2.62% (active),27.8%
COc1ccc(/C=C2\CN(C(=O)C(Cl)Cl)C/C(=C\c3ccc(OC)c(OC)c3)C2=O)cc1OC,-38.9% (active),10.8%,10.9%,6.34% (active),-17.4% (active),-7.16% (active),-58.8% (active),-59.6% (active),-67.8% (active),-8.59% (active)
Cc1ccc2c(/C=C/C(=O)c3cc(CN4CCOCC4)c(O)c4nc(C)ccc34)cc(CN3CCOCC3)c(O)c2n1,0.566% (active),-6.31% (active),23.3%,36.4%,-24% (active),19.9%,4.68% (active),-0.641% (active),-66.8% (active),-19.9% (active)
O=C(/C=C/c1ccccc1)c1ccc(-n2cc(CN3CCN(c4cc5c(cc4F)c(=O)c(C(=O)O)cn5C4CC4)CC3)nn2)cc1,91.6%,79.2%,72.3%,72%,42.2%,79.3%,77.6%,73.8%,36.2%,88.2%
O=C(Nc1ccccc1O)c1ccc(CNc2ccnc(C(F)(F)F)c2)cc1,67.5%,75.8%,55.9%,68%,60.3%,57.7%,38.1%,32.8%,52.7%,69.9%
Nc1cc(Br)cc2c1[nH]c(=O)c1ccccc12,110%,114%,81.7%,102%,90.7%,89.6%,96.5%,100%,95.5%,101%
COc1ccc(C2[C@@H](Cl)C(=O)N2c2cc(OC)c(OC)c(OC)c2)cc1Cl (stereo not given in full),11%,-3.88% (active),75.7%,32.1%,5.8% (active),25.1%,-23.8% (active),36.3%,20.9%,69.6%
CCCCO[C@@H]1C=C2[C@H]3CC(C)(C)C(=O)C[C@]3(C(=O)O[C@@H]3O[C@H](CO[C@@H]4O[C@H](CO)[C@@H](OC5OC(C)C(O)C(O)C5O)[C@H](O)[C@H]4O)[C@@H](O)[C@H](O)[C@H]3O)CC[C@@]2(C)[C@]2(C)CC[C@H]3C(C)(C)C(=O)CC[C@]3(C)[C@@H]12 (stereo not given in full),54.5%,43.2%,31.3%,88%,56.4%,85.2%,63.9%,81.4%,76.9%,41.5%

# Source: PubChem BioAssay (NCI)
